According to PubChem BioAssay AID624330 (Southern Research Specialized Biocontainment Screening …, 2012):
In all, about 340,000 compounds went through this assay and about 2,100 (0.62%) were called active.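 How the source made its calls: active means first-screen hits whose inhibition reached a set limit at any dose in the follow-up dose series; inconclusive means inhibition above the set first-screen limit but never retested; inactive means the rest.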 These entries were drawn from the full list. Entries with a potency or affinity are not part of this list.

What follows are molecules tested against Rac GTPase-activating protein 1 (Homo sapiens) (UniProt Q9H0H5) (assay: MgcRacGAP GTPase-activating activity inhibitors, confirmation, biochemical, ADP Hunter fluorescence, primary and confirmatory (AID 624330;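 further: fluorescence reports GDP produced by GAP-driven GTP hydrolysis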)). Details: MgcRacGAP-stimulated Rac1 GTP hydrolysis, at 30 µM, hits give high values, GST-tagged Rac1 F28L mutant substrate.
Sequence of Rac GTPase-activating protein 1 (Homo sapiens) (Q9H0H5 whole entry, looked up): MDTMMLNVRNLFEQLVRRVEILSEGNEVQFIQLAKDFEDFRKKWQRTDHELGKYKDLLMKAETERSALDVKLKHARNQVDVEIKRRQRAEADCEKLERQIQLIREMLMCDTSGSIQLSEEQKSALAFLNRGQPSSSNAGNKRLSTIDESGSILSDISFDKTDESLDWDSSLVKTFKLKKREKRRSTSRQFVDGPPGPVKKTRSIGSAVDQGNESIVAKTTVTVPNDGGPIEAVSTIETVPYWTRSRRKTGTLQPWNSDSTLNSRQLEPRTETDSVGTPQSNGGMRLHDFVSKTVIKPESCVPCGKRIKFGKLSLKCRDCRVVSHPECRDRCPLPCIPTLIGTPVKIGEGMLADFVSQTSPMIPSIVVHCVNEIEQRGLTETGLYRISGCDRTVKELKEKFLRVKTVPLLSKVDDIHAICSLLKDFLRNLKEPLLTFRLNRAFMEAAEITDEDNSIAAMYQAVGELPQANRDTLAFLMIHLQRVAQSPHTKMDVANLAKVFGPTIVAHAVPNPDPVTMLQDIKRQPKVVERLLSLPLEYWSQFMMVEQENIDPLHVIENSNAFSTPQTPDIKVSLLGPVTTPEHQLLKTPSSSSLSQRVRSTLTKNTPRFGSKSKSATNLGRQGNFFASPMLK

inhibition, inactive:
O=C(Cn1c(-c2ccccc2)noc1=O)N1CCC(Cc2ccccc2)CC1 5.27%
O=C(CNCc1ccccc1)Nc1cccc(Cl)c1Cl 27.2%
CCCCCN(C(=O)CCC(=O)OCC(=O)c1c(C)cc(C)cc1C)c1c(N)n(CCCC)c(=O)[nH]c1=O 3.32%
CCN(C(=O)c1c(N)cnn1C)c1ccccc1 -2.97%
COc1ccc(N2CCN(C(=O)COC(=O)c3cccc(S(=O)(=O)Nc4cccc(C)c4)c3)CC2)cc1 5.68%
CCOC(=O)c1oc2cccc(O)c2c1C 5.83%
CCOC(=O)c1oc2cc(C)cc(C)c2c1C 4.4%
Cc1ccc(-n2ncc3c2CC(C)(C)CC3NC(=O)c2c(C)noc2C)cc1 (centres undefined) 5.31%
CC(=O)Nc1ccc(S(=O)(=O)Nc2cc(C)cn(Cc3ccccc3)c2=O)cc1 3.18%
O=C(CN1CCN(S(=O)(=O)c2ccc(F)c(Cl)c2)CC1)N1CCc2ccccc2C1 2.62%
O=C(CN1CCN(S(=O)(=O)c2cc(C(F)(F)F)ccc2Cl)CC1)N1CCc2ccccc2C1 9.9%
O=C(CN1CCN(S(=O)(=O)c2ccc3ccccc3c2)CC1)N1CCc2ccccc2C1 10.7%
COc1ccc(S(=O)(=O)N2CCN(CC(=O)N3CCc4ccccc4C3)CC2)cc1OC 7.25%
Cc1cc(OCC(=O)NCC(c2ccc(F)cc2)N2CCOCC2)ccc1Cl (centres undefined) 3.16%
O=C(CCc1ccc(S(=O)(=O)N2CCOCC2)cc1)Oc1ccccc1 8.54%
CN1CCN(CC(=O)Nc2cc(N(C)C)nc3ccccc23)CC1 27.1%
CN(C)c1cc(NC(=O)CN2CCOCC2)c2ccccc2n1 0.97%
CCCCc1nc2ccccc2c(NC(=O)CN2CCCC2)c1CCC 28.9%
CCCCc1nc2ccccc2c(NC(=O)CNC(C)(C)C)c1CCC 20.5%
O=C(CN1CCCCC1)Nc1c2c(nc3ccccc13)N(c1ccccc1)CC2 20.7%
O=C(CN1CCCC1)Nc1c2c(nc3ccccc13)N(Cc1ccccc1)CC2 3.93%
CCCn1c(=O)c(C(=O)NCC2CCCO2)c(O)c2ccccc21 (centres undefined) 5.01%
O=C1c2ccccc2C(=O)N1CCCCNc1ccccc1 -2.64%
COC(=O)c1sc2ncccc2c1OCc1ccc(Cl)cc1 1.91%
N#C/C(=C\c1ccc2c(c1)OCCO2)C(=O)NC1CCCCC1 4%
C=CCOC(=O)COc1ccc2c(C)c(C)c(=O)oc2c1C -6.38%
COCCNC(=O)c1cc2c(=O)[nH]c3ccccc3c2s1 6.07%
CCOc1ccc(/C=N/Nc2ccc(C(F)(F)F)cc2[N+](=O)[O-])cc1O 13.1%
O=C(CCc1nc2ccccc2c(=O)[nH]1)Nc1ccc(F)c([N+](=O)[O-])c1 2.61%
Clc1ccc(C2=Nc3cc(Cl)ccc3OC2)cc1 12.9%
CCC1=Nc2cc(C(=O)O)ccc2Sc2ccc(Cl)cc21 6.46%
CCOc1ccc2nc(SCC(=O)NCc3ccc(OC)cc3)[nH]c2c1 6.56%
Cc1ccc2c(c1)N(C(=O)CCC(=O)N1CCN(c3ccccc3)CC1)CCO2 11.2%
CCN(CC)c1ccc(/C=N/NC(=O)CNC(=O)C2COc3ccccc3O2)c(O)c1 (centres undefined) 5%
COc1ccc(/C=N/NC(=O)CNC(=O)C2COc3ccccc3O2)cc1OC (centres undefined) 6.43%
O=C(CNC(=O)C1COc2ccccc2O1)N/N=C\c1cccc(O)c1 (centres undefined) 3.96%
COc1ccc(/C=N\NC(=O)CNC(=O)C2COc3ccccc3O2)cc1[N+](=O)[O-] (centres undefined) 5.39%
CCOC(=O)N1CCN(C(=O)COC(=O)c2cc(C)ccc2C)CC1 -2.55%
CCOc1ccccc1NC(=O)CN(c1ccc(C)cc1)S(=O)(=O)c1c(C)n[nH]c1C 0.88%
Cc1cc(C(=O)O)ccc1NCc1ccncc1 7.32%
COCCN(CC(=O)NC1CCCCC1)C(=O)CCCC(=O)Nc1ccccn1 -5.13%
COC(=O)c1ccc(C(=O)OC)c(NC(=S)N2CCCCC2C)c1 (centres undefined) 8.35%
Cc1ccc(NC(=O)NC(=O)CN2CCC(C(N)=O)CC2)c(C)c1 -2.71%
O=C(CN1CCN(c2ccccc2)CC1)NC(=O)NCc1ccco1 5.31%
COc1ccc(N2CCN(CC(=O)Nc3ccc(C)cc3Br)CC2)cc1 -18.4%
O=C(CN1CCN(c2ccc(F)cc2)CC1)NC(=O)NCc1ccco1 -4.47%
Cc1ccccc1NC(=O)c1ccccc1NC(=O)c1ccco1 4.69%
Cn1cccc1C(=O)OCc1ccc(F)cc1 5.26%
Cc1nc2ccccn2c1C(=O)N/N=C/c1ccc(F)cc1 6.23%
COc1ccc(/C=N/NC(=O)c2c(C)nc3ccccn23)cc1[N+](=O)[O-] 0.27%
Cc1ccn2c(C(=O)N/N=C/c3ccc(Cl)cc3)c(C)nc2c1 8.94%
COc1ccc(OC)c(/C=N\NC(=O)c2c(C)nc3cc(C)ccn23)c1 -1.68%
CN(CC1CCOCC1)C(=O)CC1C(=O)NCCN1Cc1cccc(Oc2ccccc2)c1 (centres undefined) -8.59%
O=C(CSc1nnc(CNC(=O)c2c(F)cccc2F)o1)NCCc1ccccc1 6.85%
CCN1C(=O)[C@@H]2[C@H](C1=O)[C@@H]1C(=O)Nc3ccccc3C(=O)N1[C@@H]2c1ccc(OC)cc1 3.37%
O=C(Nc1ccccc1C(=O)NCCc1ccccc1)c1cnccn1 8.13%
N#Cc1cc(-c2ccccc2)cnc1Sc1ccccc1 -2.07%
CCN(CC)CCCNC(=O)Cc1c(C(=O)O)n(C)c2ccccc12 7.17%
OC(COC(c1ccccc1)c1ccccc1)CN1CCCCC1 (centres undefined) 6.55%
CC(=O)c1ccc(N2CCN(CC(O)COC(c3ccccc3)c3ccccc3C)CC2)cc1 (centres undefined) 12.8%
CCN1CCN(CC(O)COC(c2ccccc2)c2ccccc2)CC1 (centres undefined) 0.21%
c1ccc(C(CN2CCOCC2)c2ccccc2)cc1 14.5%
CCOC(=O)N1CCN(CC(c2ccccc2)c2ccccc2)CC1 20.9%
Cc1ccccc1C(OCC(O)CN1CCC(C(N)=O)CC1)c1ccccc1 (centres undefined) 6.34%
Cc1nnsc1C(=O)Nc1ccc(S(=O)(=O)N2CCCC(C)C2)cc1 (centres undefined) -21.6%
Cc1cc([N+](=O)[O-])nn1CC(=O)NCc1ccc(Cl)cc1 0.89%
COC(=O)Cc1c(OC)ccn(CCc2c[nH]c3ccccc23)c1=O 8.25%
CN1C(=O)C(C)(C)c2cc(S(=O)(=O)N3CCCC(C(=O)NCc4ccc(F)cc4)C3)ccc21 (centres undefined) 17.2%
CCC(CC)C(=O)Nc1ccc(C(=O)Nc2cc(C)on2)cc1 5%
COc1ccc(CNC(=O)C(=O)NCC2OCCCN2S(=O)(=O)c2cccs2)cc1 (centres undefined) 8.22%
N#CC1=C(N)OC(c2ccccc2)=C(C#N)C1c1ccc2c(c1)OCO2 (centres undefined) -0.39%
COc1cc(C2Nn3c(nnc3-c3ccccc3OC)S2)ccc1O (centres undefined) 3.42%
CC(C)Cc1ccc(C(=O)NCCOc2ccccc2)o1 5.6%
CNC(=O)c1c(NC(=O)c2ccc(S(=O)(=O)N3CC(C)OC(C)C3)cc2)sc2c1CCN(C(C)C)C2 (centres undefined) 11.2%
Cc1ccc(C(=O)NCC(=O)Nc2ncccc2C)s1 -8.48%
Cc1ccc(C(=O)Nc2ccncc2)cc1S(=O)(=O)N1CCOCC1 5.06%
CCOc1ccc(CCN2C(=S)N([C@@H](CC(C)C)CN3CCCC3CN3C(=S)NC[C@@H]3Cc3ccc(O)cc3)C[C@@H]2Cc2ccccc2)cc1 (some centres undefined) -2.29%
C[C@H](CO)N1C[C@H](C)[C@@H](CN(C)C(=O)c2ccccc2)OCc2cnnn2CCCC1=O 16.3%
Oc1ccccc1N=Cc1ccc[nH]1 16.7%
O=C(Nc1ccccc1O)c1ccc([N+](=O)[O-])cc1 6.91%
O=C(CN1CCOCC1)Nc1ccc(-c2nc3ccccc3[nH]2)cc1 10.7%
CC(C)C[C@@H](C(=O)O)N(Cc1cccc(CN([C@@H](CC(C)C)C(=O)O)S(C)(=O)=O)c1)S(C)(=O)=O 9.29%
CC1=C(C(=O)Nc2ccccc2C)C2(CCCC2)C(C(N)=O)C(=O)N1 (centres undefined) -3.29%
CCOC(=O)c1cnc2c(-c3ccccc3)cnn2c1C 8.8%
CCNC(=O)CSC1=N/C(=C\c2ccc(O)c(OCC)c2)C(=O)N1c1ccc(OC(F)F)cc1 7.81%
NC(=O)CSC1=N/C(=C\c2ccco2)C(=O)N1c1ccc(OC(F)F)cc1 9.08%
CCC(C)[C@H](NC(=O)N1CCN(C)CC1)C(=O)OC (some centres undefined) 3.84%
Cc1ccc(C(=O)Nc2cccc(Oc3ccccc3)c2)o1 1.9%
Cc1ccc2nc(Cc3ccc(N)cc3)[nH]c2c1 6.07%
Nc1ccc(C(=O)OCCCc2nc3cc4ccccc4cc3[nH]2)cc1 14.4%
c1ccc2[nH]c(CCCc3nc4ccccc4[nH]3)nc2c1 -1.49%
c1ccc(Cc2nc3ccccc3[nH]2)cc1 -0.91%
c1ccc2[nH]c(CCCCc3nc4ccccc4[nH]3)nc2c1 7.39%
Nc1ccc(C(=O)OCCCc2nc3ccccc3[nH]2)cc1 10%
